HCMV inh = human cytomegalovirus inhibition. HFF cells, HCMV-luciferase reporter, 72 h; active compounds read low. activity change, negative = inhibition, % at 57.5 µM. 410,000 tested, 4.5% active; in the data active means activity change below about -60%; inconclusive means no clear call, values can overlap the other calls; inactive means above about -39%
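Human foreskin fibroblasts infected with luciferase-reporter HCMV at MOI 1 PFU/cell, compounds at two doses. Luciferase measured 72 h post infection; normalized to buffer-only basal and Salinomycin (10uM) controls.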
Lassa entry inh = blocks Lassa virus binding to or entry into cells; Lassa virus pseudotype entry inhibition, cell reporter; 300,000 tested, 1.2% active; AID 540256; Potency, µM (top dose mostly 37.9 µM), for inactives: at the highest dose activity change, negative = inhibition, hits mostly inhibitors; calls by dose curve; tested in HEK293 cells; further: potency means the concentration at half of the fitted maximal effect; nearly all actives have a fitted effect of over 50% in size
HCV inhibitor = inhibitors of hepatitis C virus infection; 340,000 tested, 3.4% active; Huh7.5.1 HCVcc-Cre infection, luciferase reporter, 44 h; Potency, µM (titrated, usually from 41.8 µM), without a hit: top-dose activity change, negative = inhibition, most hits filed as inhibitors; active means well fitted inhibition curve with a large enough effect; inconclusive means small, poorly fitted or top-dose-only effect, or another doubt; inactive means no such curve, though single readings can be large or run the other way; further: potency means the concentration at half of the fitted maximal effect
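A cell-based infection assay in which seeded cells (1,000 per well) receive test compound after 4 h, are inoculated with HCVcc-Cre at approximately 0.5 moi, and are incubated 44 h before luminescence detection.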
Vaccinia mCherry = inhibitors of vaccinia virus infection (mCherry reporter signal); Vaccinia virus mCherry reporter infection, fluorescence; Potency, µM (titrated, usually from 36.5 µM), for the others: at the highest dose activity change, negative = inhibition, most hits filed as inhibitors; 310,000 tested, 0.63% active; AID 720579; calls by dose curve; tested in A549 cells; further: potency means the concentration at half of the fitted maximal effect; nearly all actives have a fitted effect of over 35% in size
VACV Venus inh = inhibitors of vaccinia virus (Venus reporter) | Potency, µM (top dose mostly 36.5 µM), for inactives: at the top dose activity change, negative = inhibition, most hits filed as inhibitors | 330,000 tested, 0.46% active | Vaccinia virus Venus reporter expression, fluorescence; calls by dose curve; tested in A549 cells; further: potency means the concentration at half of the fitted maximal effect; nearly all actives have a fitted effect of over 30% in size
Marburg entry inh = Marburg virus entry inhibition. Marburg virus pseudotyped entry inhibition, cell reporter. Potency, µM (series often up to 37.8 µM), for the others: at the top dose activity change, negative = inhibition, actives largely listed as inhibitors. 300,000 tested, 1.8% active. AID 540276; calls by dose curve; tested in HEK293 cells; further: potency means the concentration at half of the fitted maximal effect
* = called active by the depositor; i = inactive; ? = inconclusive; · = no result shown; [ ] = dose if it differs, or a comment. Compounds with a hit are over-represented: about 7.8% of the library has one in this group of screens. On the % scale 0 is the no-effect control and ±100 the full control effect.

SMILES	HCMV inh	Lassa entry inh	HCV inhibitor	Vaccinia mCherry	VACV Venus inh	Marburg entry inh
Cc1cc(C)nc(/N=C(\N)Nc2ccc(OCc3ccccc3)cc2)n1	-75*	?	10µM*	?	?	?
CCCNC(=O)C1CCC(Cn2c(=O)c3sccc3n(CC(=O)N3CCC(C)CC3)c2=O)CC1 (stereo not drawn)	-3	3%[46.1 µM]	·	-18%	-15%	·
Cc1nc2sc(-c3ccccc3)cc2c(=O)[nH]1	64	?	10µM*	-7%	-1%	?
COc1c2c(cc3oc(=O)ccc13)OC(C)(C)C=C2	22	·	?	19%	-8%	·
O=C(Cc1cccs1)N1CCN(c2nc(-c3ccc(Cl)cc3)cs2)CC1	-108*	-25%	?	·	·	?
Cc1cc(/C=C2\SC(=S)N(Cc3ccco3)C2=O)c(C)n1-c1ccccc1	-67*	?	?	i	-7%	?
FCCCOc1ccc(-c2ccnc(-c3ccccc3)n2)cc1	13	12%	?	·	-5%	-15%
COc1ccccc1Cn1c(=S)[nH]c2cc(C(=O)NCC3CCCO3)ccc2c1=O (stereo not drawn)	-37	?	?	i	-9%	?
CCOC(=O)c1ccc(NC(=O)c2cc3sccc3n2Cc2ccc(Cl)cc2)cc1	-1	0%[46.1 µM]	·	-16%	-7%	?
C/C(=N\Nc1cc(C)nc(-c2ccccc2)n1)c1cccc([N+](=O)[O-])c1	-2	·	?	·	·	·
CCc1ccc(-c2cc(C)no2)cc1S(=O)(=O)N1CCN(c2ccccn2)CC1	0	-28%[46.1 µM]	?	-7%	-2%	?
COc1ccc(CN2C(=O)Cc3c2nc(N)c2c(N)nc(N4CCCCC4)c(C#N)c32)cc1	·	·	-14%	·	·	·
CCCCCCCCNS(=O)(=O)CCNCCc1ccccc1	-17	·	16%	-19%	?	·
Cc1ccc2c(c1)-c1c(cnn1CC(=O)N1CCN(c3ccccc3F)CC1)CO2	-87*	·	·	-16%	-11%	-11%[46.1 µM]
COc1cc(C)c(NC(=O)COc2cccc3c2OC(C)(C)C3)cc1OC	·	·	10µM*	·	·	·
O=C(Nc1ncc(Cc2cccc(Cl)c2)s1)c1cccs1	80	8.9µM*	22µM*	-28%	?	10µM*
COc1ccc(-c2sc3ccc(OC)cc3c2C#CCCO)cc1	·	·	?	0%	?	·
Cc1cccc(NC(=S)N(CCN(C)C)Cc2cc3cc(C)ccc3[nH]c2=O)c1	-32	·	-11%	-23%	-12%	?
COc1ccccc1-n1c(/C=C/c2ccc(O)cc2)nc2ccccc2c1=O	-33	?	?	0%	-6%	?
Cc1ccc(NC(=O)Cn2c(=O)n(-c3ccc(C)cc3)c(=O)c3ccc(C(=O)NCc4ccccc4Cl)cc32)cc1	-60*	?	·	?	?	2%[46.1 µM]
CCOC(=O)c1c(NC(=O)C(NCCN(C)C)c2ccccc2)sc2c1CCCC2 (stereo not drawn)	-26	11µM*	0.89µM*	?	-22%	?
O=C(CCNS(=O)(=O)c1ccccc1C(F)(F)F)N1CCCCCCC1	-18	·	6%	·	·	·
C[C@@H]1CN([C@@H](C)CO)C(=O)CCCn2nncc2CO[C@H]1CN(C)Cc1ccc(O)cc1	20	·	·	·	·	·
CN(CCCNC(=O)c1cc2c(Cl)nc3ccccc3c2s1)Cc1ccccc1	?	?	13µM*	-1%	?	10µM*
COc1ccccc1CC(=O)Nc1ccc2nc(Nc3cccc(Cl)c3)cc(C)c2c1	?	3.2µM*	·	-23%	-28%	·
SMILES	HCMV inh	Lassa entry inh	HCV inhibitor	Vaccinia mCherry	VACV Venus inh	Marburg entry inh
O=c1c(-c2cc(-c3ccccc3)nc3c2COc2ccccc2-3)coc2ccc(Cl)cc12	15	7%[46.1 µM]	·	-4%	-2%	23%[46.1 µM]
CCc1ccc(NC(=O)c2nn(-c3ccc(OC)cc3)c(=O)c3c2c2ccccc2n3C)cc1	-9	-6%[46.1 µM]	·	-16%	-8%	-5%[46.1 µM]
O=C(O)c1ccccc1C(=O)Nc1cccc([N+](=O)[O-])c1	61	·	10%	i	-4%	·
Cc1nccc2c1[nH]c1ccccc12	13	0%	?	-11%	-18%	?
CC(C)c1ccc(OCC(=O)Nc2cc(-c3ccccc3)no2)cc1	36	6%[46.1 µM]	·	-12%	2%	2%[46.1 µM]
CCc1nc2c(OCc3ccc(Cl)cc3)cccn2c1N(C)C(=O)c1ccccc1F	-63*	·	·	-21%	-12%	·
Cc1ccc(OCc2cc(C(=O)N(C)Cc3cnn(-c4ccccc4C)c3)no2)cn1	-26	7.9µM*	11µM*	-19%	-21%	?
COc1ccc(C(=O)/C=C/c2cn(CC(O)CN3CCc4ccccc43)c3ccccc23)cc1OC (stereo not drawn)	-64*	?	·	?	-20%	?
COc1cc(-c2ccc(Cl)cn2)cc2c1OCCN(C(=O)c1ccccc1-n1cccn1)C2	·	·	·	-20%	-9%	·
Cc1cc(O)c(C(c2ccc(F)cc2)N2CCCCC2)c(=O)n1Cc1ccco1 (stereo not drawn)	14	11%[46.1 µM]	·	-8%	-6%	·
Cc1ccc(CN2C(=O)c3ccccc3Sc3ccc(C(=O)OCc4ccco4)cc32)cc1	-17	-24%[46.1 µM]	·	-6%	7%	·
FC(F)(F)c1ccc(-c2nc(-c3ccccc3)oc2NCc2ccccc2)cc1	·	-11%[14.3 µM]	·	·	·	-7%[14.2 µM]
COc1ccccc1CC1(C)C(=O)Nc2c(Cl)cccc21 (stereo not drawn)	-73*	·	·	i	-12%	·
Cc1ccc(-c2nnc(SCC(=O)N/N=C/c3c(C)nn(-c4ccccc4)c3C)n2-c2ccccc2)cc1	-27	?	11µM*	-4%	-7%	?
Cc1nc(N/N=C/c2ccccn2)sc1C	-98*	1.8µM*	?	?	?	1.3µM*
CC(C)(C)C(=O)Cn1c(=N)n(Cc2ccccc2Cl)c2ccccc21	13	-12%	-20%	-7%	-24%	-4%
COc1ccc(-c2noc(CCC(=O)NCCN3CCN(c4ccccc4F)CC3)n2)cc1	-35	?	6.3µM*	·	-25%	?
O=C(Nc1nc(-c2cccs2)cs1)c1ccc(Cl)cc1	3	?	?	-11%	-18%	?
Cc1cccc(N2CCN(c3nc4ccc(C)cc4n4cnnc34)CC2C)c1 (stereo not drawn)	-27	·	·	-27%	-18%	3%[46.1 µM]
CCCCN1C(=O)Cc2c1nc(N)c1c(N)nc(N(CCC)CCC)c(C#N)c21	-22	-1%	4µM*	-6%	-6%	15%
Cn1nc(CC(=O)NCc2ccc(F)cc2)c2ccccc2c1=O	?	·	11µM*	-14%	-15%	·
COc1ccc(C)cc1NC(=O)c1nn(-c2ccccc2)cc1OC	-16	?	7.1µM*	?	?	?
Cc1nn(-c2nc3ccccc3[nH]2)c(N)c1-c1ccc(Cl)cc1	-68*	-11%	-18%	?	?	?
COc1cccc(-n2ccnc2SCC(=O)Nc2cccc3ccccc23)c1	-18	3%[46.1 µM]	·	i	-18%	·

Screening data: PubChem, National Center for Advancing Translational Sciences (NCATS)
